Laboratory results published in PubChem BioAssay (NCI).
The panel holds about 83,000 compounds, 20% with a hit somewhere; the sample as a whole holds those more often.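 Note: values are percent growth. 100 is the growth of untreated cells, values between 100 and 0 indicate rising inhibition; between -100 and 0 indicates cell death.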 The source made the active and inactive calls.

Test system: NCI-H460 lung
Experiment: NCI-60 one-dose screen, 48 h (100 = growth as untreated, 0 = no growth, -100 = all killed)
Conditions: 10 µM unless noted
Procedure: Growth inhibition of the NCI-H460 human Non-Small Cell Lung tumor cell line is measured as a screen for anti-cancer activity. Cells are grown in 96 well plates and exposed to the test compound for 48 hours. Compounds are tested at a single concentration, which is 10^-5 M for most compounds. The reported endpoint is percent growth (GI% or GIPRCNT), where numbers from 0 - 100% represent growth inhibition, and numbers from -100% - 0 represent cell death. For example, a value of 40 represents 60% growth inhibition. A value of 0 means no net growth occurred over the course of the experiment. A value of -40 indicates 40% of cells at the beginning of the experiment died by the end of the experiment. A value of -100 means all cells are dead at the end of the experiment.
NCI-60 Human Tumor Cell Lines Screen was performed using the standard one-dose NCI protocol, which is described in more detail at https://dtp.cancer.gov/discovery_development/nci-60/default.htm.
Compounds with GIPRCNT values below 10 were considered active. Activity score was based on GIPRCNT using the following formula: […]
Score is 0 for GIPRCNT values of 100 or above, 50 for GIPRCNT values of 0, and 100 for GIPRCNT values of -100.

| SMILES | growth |
| --- | --- |
| CC1Cc2ccccc2N1NC(=O)c1ccc(Cl)c(S(N)(=O)=O)c1 (stereo not given) | 111% (inactive) |
| O=C(Cc1ccc2c(c1)OCCO2)Nc1nc2ccc(F)cc2s1 | 103% (inactive) |
| O=C(CSc1nccc(Nc2ccc(S(=O)(=O)Nc3nccs3)cc2)n1)c1ccc(C(F)(F)F)cc1 | 107% (inactive) |
| O=C(COc1ccc(/C=C2\Cc3ccc(Cl)cc3C2=O)cc1)Nc1nc2ccccc2s1 | 103% (inactive) |
| Cc1oc2nc[nH]c(=O)c2c1C(=O)/C=C/c1ccc(Br)cc1 | 3.92% (active) |
| CC/C=C\C[C@@H](O)C/C=C1/C(=O)C=C[C@H]1C/C=C\CCCC(=O)OC | -33.2% (active) |
| O=C(Oc1cccc2ccccc12)Oc1cccc2ccccc12 | 110% (inactive) |
| COc1ccc(OC)c(/C=C/C(=O)N/N=C/c2ccc(Cl)cc2)c1 | 5.19% (active) |
| CCOc1ccc2nc(SCc3nc4n(n3)S(=O)(=O)c3ccccc3N4C)sc2c1 | 38.2% (inactive) |
| COc1ccc(C(=S)N2CCN(c3cccc(C)c3)CC2)cc1OC | 51.8% (inactive) |
| CN1CCN(c2ccc(-c3cnc4c(-c5csc6ccccc56)cnn4c3)cc2)CC1 | -78.2% (active) |
| C[C@H](C(=O)Nc1ccc(S(N)(=O)=O)cc1)S(=O)(=O)c1ccccc1 | 108% (inactive) |
| N#C/C(=C\c1ccc(F)cc1)n1nc2cccc(F)c2n1 | 39.2% (inactive) |
| COc1ccc(OC)c(/C=C2\Oc3cc(OCCN4CCC(Cc5ccccc5)CC4)ccc3C2=O)c1 | 82.2% (inactive) |
| COc1ccc(C(=O)C(C)C)c2ccccc12 | 101% (inactive) |
| C=C(C)[C@@H]1CC[C@]2(N=C=O)CC[C@]3(C)[C@H](CC[C@@H]4[C@@]5(C)Cc6c([nH]c7ccccc67)C(C)(C)[C@@H]5CC[C@]43C)[C@@H]12 | 39.5% (inactive) |
| O=C(/C=C/c1cccc2ccccc12)c1ccc(NC(=O)c2ccccc2CN2C(=O)c3ccccc3C2=O)cc1 | 79.9% (inactive) |
| COc1ccc(-c2c(C(=O)NS(C)(=O)=O)n(Cc3cccc(C(F)(F)F)c3)c3ccccc23)cc1 | 89.7% (inactive) |
| CS(=O)(=O)N(c1cc(-c2ccc3ncnc(Nc4ccc(F)c(Cl)c4)c3c2)cnc1Cl)S(C)(=O)=O | 34.2% (inactive) |
| CCOC(=O)c1sc2ncc(-c3ccc(C)cc3)n2c1C | 101% (inactive) |

| SMILES | growth |
| --- | --- |
| Brc1ccc2[nH]cc(-c3nc(-c4c[nH]c5ccncc45)cs3)c2c1 | -91.1% (active) |
| Cc1cc(O)c(C2=NN(c3ccc(S(N)(=O)=O)cc3)C(/C=C/c3ccccc3)C2)cc1Cl (stereo not given) | 35.3% (inactive) |
| COc1ccc(-c2ncnc3c2ncn3CC#CCCl)cc1 | 67.8% (inactive) |
| c1ccc(-c2nc3sc(-c4ccccc4)cn3n2)cc1 | 93.3% (inactive) |
| Cc1nc2ccccc2n1-c1ncnc2c1CC(C)c1ccccc1N2C (stereo not given) | 102% (inactive) |
| COc1cc(CCC[P+](c2ccccc2)(c2ccccc2)c2ccccc2)c(OC)c2c1OCO2 | 31.8% (inactive) |
| Cc1ccc(/C=C2\Oc3ccc(O)c(O)c3C2=O)cc1 | 43.4% (inactive) |
| FC(F)(F)c1cc(Nc2ccc3c(OCCCN4CCOCC4)cccc3n2)ccc1Cl | 17.3% (inactive) |
| COc1cc(C(=O)c2cnc(-c3cccc4[nH]ccc34)[nH]2)cc(OC)c1OC | 2.81% (active) |
| c1ccc2c(-c3nc(-c4c[nH]c5ccncc45)cs3)c[nH]c2c1 | -26.4% (active) |
| CCCC1CCC(O)(C(C)(O)C(=O)NC2C(=O)N3NCCCC3C(=O)N(O)C(C)C(=O)N3NCCCC3C(=O)N3NCC(O)CC3C(=O)NC(C)C(=O)OC2C(C)C)OC1CC (stereo not given) | -82.4% (active) |
| Cc1ccc2sc3c(NCCN)nc4ccccc4c3c(=O)c2c1 | -17.1% (active) |
| COc1ccc(S(=O)(=O)n2c3ccccc3n3ncc(-c4nnc(C)o4)c23)cc1 | 14.2% (inactive) |
| OC(COc1ccccc1Cl)CN1CCN(c2cccc(Cl)c2)CC1 (stereo not given) | 121% (inactive) |
| C/C=C(\C)C(=O)N[C@H]1[C@@H](OC(C)=O)C[C@]2(C)C3CC[C@@]4(C)C(CC[C@@H]4C(C)N(C)C)C3CCC2[C@H]1O (stereo not given in full) | 59% (inactive) |
| CCOC(=O)C1=C(N)Oc2c(sc3c(C)cccc23)C1c1ccc(Cl)cc1 (stereo not given) | 13.1% (inactive) |
| O=CN(SSN(C=O)C1CCCCC1)C1CCCCC1 | 125% (inactive) |
| CCC(=O)Nc1ccc(-c2nc(-c3cccc(OC)c3)c(-c3ccnc(Br)c3)[nH]2)cc1 | 49.4% (inactive) |
| O=C(Nc1ccc(Cl)cc1F)c1ccccc1O | 27.5% (inactive) |
| Cc1onc2c(-c3ccccc3)n[nH]c(=O)c12 | 109% (inactive) |
